# GRIN3A LBD mod – modulates the human NR3A ligand-binding domain. Tm shift relative to glycine control, % at 25 µM. 340,000 tested, 2.5% active. NR3A LBD differential scanning fluorimetry, Tm shift; 0% = protein alone, 100% = glycine-bound protein;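 active means melting temperature shift of at least 10% of the positive control shift, at one fixed dose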
# HGIII-sPLA2 inh – Inhibits HGIII-sPLA2 liposome hydrolysis, primary screen | Q9NZ20 | inhibition, % at 12.2 µM | 370,000 tested, 0.56% active | AID 743126 | QFRET BODIPY PC-A2 liposome hydrolysis, fluorescence;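 active means inhibition above mean plus 3 SD of compounds lying within the high and low control bounds, cut at about 19% in these data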;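 further: 0% = median of test compound wells and 100% = no enzyme DMSO wells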
# ADAM10 inh – ADAM10 inhibition, QFRET primary screen; O14672; recombinant ADAM10, EDANS/DABCYL FRET peptide cleavage, 3 h; inhibition, % at 7 µM; 370,000 tested, 0.62% active; AID 720582;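 active means inhibition above a per-campaign cutoff equal to the mean of compounds falling between control-based bounds plus 3 SD, cut at about 20% in these data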;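 further: 0% = DMSO wells while the 100% control is not disclosed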
# Target sequence (O14672 214-748 limits assumed): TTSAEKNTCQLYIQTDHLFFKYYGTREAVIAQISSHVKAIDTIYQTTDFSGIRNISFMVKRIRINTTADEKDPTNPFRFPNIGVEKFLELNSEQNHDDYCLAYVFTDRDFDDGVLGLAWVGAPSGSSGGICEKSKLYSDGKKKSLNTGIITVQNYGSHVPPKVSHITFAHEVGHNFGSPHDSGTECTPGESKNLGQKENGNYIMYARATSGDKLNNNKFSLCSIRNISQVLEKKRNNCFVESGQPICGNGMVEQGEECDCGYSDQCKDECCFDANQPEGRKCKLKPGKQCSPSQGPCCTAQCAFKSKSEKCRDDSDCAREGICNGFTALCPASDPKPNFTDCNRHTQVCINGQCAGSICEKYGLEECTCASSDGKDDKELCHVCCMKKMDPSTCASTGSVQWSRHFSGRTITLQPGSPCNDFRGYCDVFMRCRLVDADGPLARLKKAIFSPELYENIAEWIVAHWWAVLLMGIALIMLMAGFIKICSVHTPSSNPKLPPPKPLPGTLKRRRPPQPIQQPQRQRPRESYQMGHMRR
# ADAM17 inh – ADAM17 inhibition, QFRET primary screen; P78536; recombinant ADAM17, EDANS/DABCYL FRET peptide cleavage; inhibition, % at 6.95 µM; 370,000 tested, 0.83% active; AID 720648;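 active means inhibition above the mean of compounds lying between control limits plus 3 SD, set per campaign, cut at about 8.5% in these data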;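 further: 0% = DMSO-only wells as the low control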
# FAS-TE inh – blocks the thioesterase domain of human fatty acid synthase. AID 602261. inhibition, % at 15 µM. 360,000 tested, 0.67% active. recombinant FAS-TE, OMFH fluorogenic substrate, fluorescence endpoint. P49327;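 active means compounds whose normalised, plate-corrected inhibition of enzyme fluorescence in the single-dose primary screen is 50% or more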;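 further: 0% = DMSO with enzyme and 100% = substrate without enzyme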
# FAS-TE inh conf – confirmation of human fatty acid synthase thioesterase inhibitors; shares compounds with FAS-TE inh; recombinant FAS-TE, OMFH fluorogenic substrate, fluorescence; inhibition, % at 15 µM; 2,300 tested, 45% active;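 active means compounds inhibiting the enzyme by at least 50% at 15 µM in any one of the replicates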;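 further: 0% = enzyme with DMSO only and 100% = wells lacking enzyme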
# An asterisk follows results filed as active; i = inactive; . = no result shown. Most compounds without a hit are left out; they make up all but 4.3% or so of the library.
SMILES,GRIN3A LBD mod,HGIII-sPLA2 inh,ADAM10 inh,ADAM17 inh,FAS-TE inh,FAS-TE inh conf
CC(=O)NC1CCCCN(Cc2cccc(F)c2)C1=O (configuration not stated),.,-1,0,-1,.,.
COCCCNC(=O)C[C@H]1C(=O)N(Cc2ccc(OC)cc2)C2=CCCCC[C@@]21C(=O)OC,.,1,4,5,.,.
c1ccc(-c2nc(-c3cccs3)[nH]c2-c2ccccc2)cc1,2,3,-111,-40,3,.
COc1ccc(C(=O)Nc2nc3c(s2)CCCC3)cc1S(=O)(=O)N1CCCc2ccccc21,-3,1,-6,2,63*,17
CC(=O)c1cccc(-c2ccnc3c2CC(C(=O)Nc2cccc(OC(F)(F)F)c2)O3)c1 (configuration not stated),.,-4,-4,-2,54*,57*
COC(=O)c1ccc(S(=O)(=O)N2CCC(NC(=O)CCC3CCCC3)CC2)cc1,.,-3,-2,1,.,.
Clc1ccc(Sc2cnc3ccccc3n2)cc1,2,4,-9,-4,9,.
Nc1sc(-c2ccccc2)cc1-c1n[nH]c(=S)n1C1CCCCC1,-1,7,1,-2,5,.
CSCC[C@H](NC(=O)c1ccc(Cl)c([N+](=O)[O-])c1)c1nc2ccccc2[nH]1,-11,-19,8,4,59*,64*
CN(CCOC(=O)c1cc2ccccc2o1)C1CN(Cc2cn(Cc3ccccc3F)nn2)S(=O)(=O)C1 (configuration not stated),.,-2,1,2,.,.
CC(=O)C(N=Nc1ccccc1)(Sc1nnc(-c2ccccc2)n1-c1ccccc1)C(=O)Nc1ccccc1 (configuration not stated),-1,9,15,4,79*,17
C/C(=N\NC(=O)c1nnn(-c2nonc2N)c1CSc1ccc(Cl)cc1)c1cccnc1,-14,4,-3,-2,16,.
O=C(CCN1C(=O)/C(=C\c2ccccc2)SC1=S)NNC(=O)c1cccnc1,1,0,0,-1,-11,.
N#Cc1ccccc1Sc1ccccc1C(=O)Nc1ccc2ccccc2c1,1,-18,17,8.6*,60*,38
O=C(N/C(=C/C=C\c1ccccc1)C(=O)N1CCOCC1)c1ccc(Br)cc1,0,-13,6,1,65*,61*
C#CCN(C[C@@H]1[C@@H](OC(=O)NCc2ccc(OC)c(OC)c2)[C@@H](OC(=O)NCc2ccc(OC)c(OC)c2)Cn2c(=O)ccc(=O)n21)S(=O)(=O)c1ccc(C)cc1,.,-12,17,2,-6,.
CC(=O)NNC(=O)CN1C(=O)/C(=C/c2ccccc2)SC1=S,0,-3,11,-2,-3,.
CC[C@@]1(c2cccc(C)c2)C(=O)N(C(=O)OC)N1C(=O)OC,1,16,-3,-6,79*,70*
CCCCN1CC(=O)N2[C@H](C[C@@]3(C)c4ccccc4N(S(=O)(=O)c4ccccc4)[C@@H]23)C1=O,.,1,-3,-4,.,.
COC(=O)N1C(=O)[C@](CC(C)C)(c2ccccc2)N1C(=O)OC,-1,-2,-8,-1,85*,88*
Cc1ccc(NC(=O)CSc2nc3nn(-c4ccccc4)c(=O)c-3c3n2CCCCC3)cc1F,4,-11,-7,1,74*,31
O=C(C[C@H]1C[C@H](C(=O)N2CCOCC2)[C@@]2(CCC3CCCC3)c3[nH]c4ccc(Cl)cc4c3CCN2C1=O)NCCc1ccccn1,-3,2,-6,-4,83*,93*
O=S1(=O)c2ccc(Br)cc2OC[C@@H](c2ccccc2)N1Cc1cn(Cc2ccccc2)nn1,.,-1,8,4,.,.
O=C(c1nn2c(C(F)(F)F)cc(-c3cccs3)nc2c1Cl)N1CCCc2ccccc21,-1,4,-5,-1,68*,-3
Cc1[nH]nc2c1C(c1cccc(C(F)(F)F)c1)NC2=O (configuration not stated),.,-2,-10,-1,.,.
SMILES,GRIN3A LBD mod,HGIII-sPLA2 inh,ADAM10 inh,ADAM17 inh,FAS-TE inh,FAS-TE inh conf
O=C1OCCN1C(=O)[C@H]1[C@H](c2ccc(F)cc2)C(c2cccc(Cl)c2)=NN1c1ccccc1,16*,-13,i,-266,59*,11
C/C(=N/NC(=O)c1ccoc1C)c1cccc(NC(=O)C(F)(F)F)c1,2,2,-4,-2,-10,.
O=C(/C=C/c1cccc([N+](=O)[O-])c1)NCc1ccc2c(c1)OCO2,0,15,1,1,68*,82*
COc1cc(CC(=O)Nc2cccc(SC)c2)cc(OC)c1OC,0,-5,0,-5,3,.
CCOC1=C2CN(S(=O)(=O)c3ccc(C)cc3)[C@@H](c3cccs3)C[C@H]2[C@H]2C(=O)N(c3ccccc3)C(=O)[C@H]2C1,.,-8,-4,-2,78*,22
CCOc1ccc(NC(=O)CN(C)C(=O)Cc2c[nH]c3ccccc23)cc1OCC,-1,-91,-17,-8,-7,.
N#Cc1cc(-c2ccc(Cl)cc2)cn(Cc2c(Cl)cccc2Cl)c1=O,-1,13,-19,-10,62*,27
COC(=O)c1cc([N+](=O)[O-])c(-n2cncn2)c([N+](=O)[O-])c1,-2,-7,-2,0,57*,29
COC(=O)[C@]12C[C@H](CC(=O)NCCc3ccccc3OC)C(=O)N(Cc3ccco3)C1=C[C@H](C(C)(C)C)O[C@@H]2C,.,-7,6,1,.,.
Cc1ccc(N2C(=O)[C@@H]3[C@H](C2=O)C2c4ccccc4C=NN2[C@@H]3C(=O)c2ccc(Cl)cc2)cc1 (some centres not stated),1,4,0,4,82*,0
COc1ccc(-n2c(SCC(=O)N3CCCCC3C)nnc2-c2ccncc2)cc1 (configuration not stated),.,2,-3,-1,.,.
CC(=O)CSc1nc2ccc(Nc3nc(N4CCOCC4)nc(N4CCOCC4)n3)cc2s1,-1,-38,2,-3,36,.
Cn1c(SCC(=O)N2c3ccccc3CCc3ccccc32)nnc1-c1cc2ccccc2cc1O,-2,-61,1,3,67*,9
O=C(CNC(=O)c1ccccc1)N/N=C/c1cc(Br)ccc1O,-11,-28,-86,-25,54*,44*
Cc1ccc(NC(=O)CCCSc2nc3ccccc3[nH]2)cc1,-4,-8,-2,1,-3,.
Cc1ccc(OCCNC(=O)c2cncc(Br)c2)cc1C,1,2,-11,0,3,.
Clc1cccc(CNC2CCC23CCCCC3)c1 (configuration not stated),.,5,5,-2,.,.
CC(C)C(=O)N1CCC2(CC1)Oc1ccc(Cl)cc1C(=O)C21CC(c2ccc(Cl)cc2)=NO1 (configuration not stated),1,4,12,6,50*,8

# High-throughput results deposited in PubChem BioAssay by several laboratories.
